# Test results published in PubChem BioAssay.
# Calls of active or inactive are those of the source. Unless noted, how the calls were made is not given here.
# How the values were obtained:
# [1] = compounds binding Alexa647 anti-His antibody – biochemical, small-molecule microarray, 635 nm fluorescence, artefact control for SMM control protein annotation, primary screen (AID 1128); details: higher = more signal;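 further: score merges feature fluorescence with signal-to-noise for each printed compound spot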
# [2] = system: Human papillomavirus type 1a E7 protein (residues 1-88); assay: HPV1a E7 small-molecule binders, primary screen, biochemical, small-molecule microarray, residues 1-88, 635 nm (AID 1129); details: small-molecule microarray binding, fluorescence 635 nm; higher = more signal
# [3] = target: Focal adhesion kinase 1 (Homo sapiens) (UniProt Q05397); assay: PTK2 protein binding on printed compound slides – biochemical, small-molecule microarray, 635/667 nm fluorescence, BSA, DTT, primary screen (AID 1130); details: 635 nm fluorescence, higher = more signal;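 further: composite of spot emission at 667 nm and signal to noise over triplicate slides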
# [4] = system: Fibrinogen (Alexa647-labelled); assay: Alexa647-fibrinogen binding to printed small molecules – biochemical, small-molecule microarray, 635/667 nm fluorescence, artefact control for SMM control-protein annotation, profiling panel (AID 1131); details: fibrinogen-A647 binding fluorescence, higher = more signal;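 further: z-score merges 667 nm fluorescence with per-spot signal-to-noise over triplicate slides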
# [5] = target: Follistatin (Homo sapiens) (UniProt P19883); assay: FST protein binding to printed compounds – biochemical, small-molecule microarray, 635/667 nm fluorescence, primary screen (AID 1132); details: 635 nm fluorescence, higher = more signal
# [6] = target: Fibroblast growth factor 2 (Homo sapiens) (UniProt P09038); assay: basic fibroblast growth factor binding to printed compounds – biochemical, small-molecule microarray, 635/667 nm fluorescence, primary screen (AID 1133); details: FGF2, fluorescence 635/667, higher = more signal
# [7] = JC-1 mitochondrial potential readout, lung cancer cells – cell-based, A549, JC-1 fluorescence, basal, 24 h, 100 nL, profiling panel (AID 1138); details: higher = more signal;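 further: A549 lung adenocarcinoma cells under basal conditions with no added stimulus; test concentration not given here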
# Lefty1 = Lefty1 protein binding to printed compounds – biochemical, small-molecule microarray, 635/667 nm fluorescence, primary screen (AID 1139); details: fluorescence 635/667, higher = more signal
# [8] = system: wheat germ agglutinin (Triticum aestivum), Alexa647-labelled; assay: Alexa647-WGA lectin binding to printed small molecules – biochemical, small-molecule microarray, 635/667 nm fluorescence, artefact control for SMM control-protein annotation, profiling panel (AID 1140); details: WGA-A647 binding, 635 nm fluorescence, higher = more signal;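 further: score merges 667 nm feature emission with signal to noise over triplicate slides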
# [9] = target: Luciferin 4-monooxygenase (Photinus pyralis) (UniProt P08659); assay: inhibition of purified Photinus pyralis luciferase – biochemical, luminescence, purified enzyme, 2006 set, primary screen (AID 1141); details: purified firefly luciferase, SteadyGlo luminescence, 30 min; higher = more signal, called active from +8 up or from −8 down;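 further: cell-free assay with purified firefly luciferase at 100 ng per well in PBS; test concentration not given here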
# [10] = system: Wnt5a (protein binding on small-molecule microarray); assay: small molecules binding Wnt5a protein – biophysical, small-molecule microarray, 635/667 nm fluorescence, primary screen (AID 1142); details: 635 nm fluorescence, higher = more signal;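 further: fluorescence read at 667 nm with signal to noise per printed feature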
# [11] = ATP-based viability of Huh7 replicon cells – cell-based, CellTiter-Glo luminescence, basal, 48 h, cytotoxicity control for HCV replication inhibitor project, primary screen (AID 1143); details: higher = more signal, called active from +8 up or from −8 down;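 further: Huh7 hepatoma cells carrying a hepatitis C replication reporter with no stimulus; test concentration not given here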
# [12] = Pseudomonas biofilm growth suppression – PAO1 strain, BacTiter-Glo luminescence, LB-PBS, primary screen (AID 1144); details: P. aeruginosa PAO1 biofilm, 12 h, higher = more signal
# [13] = basal CRE-LacZ reporter activity in PC12 – cell-based, unstimulated, primary screen (AID 1145); details: no forskolin, luminescence, 4.5 h, higher = more signal, called active from +8 up or from −8 down
# [14] = forskolin-driven CRE-LacZ activity in PC12 – cell-based, CRE-LacZ reporter, forskolin-stimulated, primary screen (AID 1146); details: luminescence, 4.5 h, higher = more signal, called active from +8 up or from −8 down;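 further: PC12 cells with 6xCRE LacZ reporter stimulated by forskolin 10 µM; beta-galactosidase reporter signal reflecting CREB driven transcription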
# [15] = target: Streptavidin (Streptomyces avidinii) (UniProt P22629); assay: compounds binding control protein streptavidin – biophysical, small-molecule microarray, 635/667 nm fluorescence, artefact control for SMM compound annotation, primary screen (AID 1147); details: higher = more signal;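 further: signal reflects streptavidin binding to arrayed compounds as a control protein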
# [16] = probe aInhba binding on compound microarray – biochemical, small-molecule microarray, 635/667 nm fluorescence, primary screen (AID 1148); details: higher = more signal;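 further: score merges 667nm spot fluorescence with signal-to-noise for antibody binding to printed compounds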
# Torsin-1A (Homo sapiens) [17] = target: Torsin-1A (Homo sapiens) (UniProt O14656); assay: TOR1A wild-type binding on microarray – cell lysate, small-molecule microarray, lysate, 635/667 nm, primary screen (AID 1149); details: COS7 hTOR1A-WT lysate, 635 nm fluorescence, higher = more signal
# Torsin-1A (Homo sapiens) [18] = target: Torsin-1A (Homo sapiens) (UniProt O14656); assay: torsin A mutant lysate binding on microarrays – cell lysate, small-molecule microarray, COS7 lysate, 635/667 nm fluorescence, primary screen (AID 1150); details: COS7 hTOR1A mutant lysate, 635 nm fluorescence, higher = more signal;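 further: score pools 667 nm emission and signal to noise measuring lysate protein binding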
# [19] = system: Sonic hedgehog protein (Shh); assay: Sonic hedgehog microarray binding compounds – biochemical, small-molecule microarray, 635/667 nm fluorescence, primary screen (AID 1151); details: 635 nm fluorescence, higher = more signal;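 further: Shh protein binding to compounds spotted on small-molecule microarray slides; score combines spot fluorescence intensity with signal-to-noise across triplicate slides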
# Chain of Fibroblast growth factor 2 (Homo sapiens) (P09038 whole entry, looked up): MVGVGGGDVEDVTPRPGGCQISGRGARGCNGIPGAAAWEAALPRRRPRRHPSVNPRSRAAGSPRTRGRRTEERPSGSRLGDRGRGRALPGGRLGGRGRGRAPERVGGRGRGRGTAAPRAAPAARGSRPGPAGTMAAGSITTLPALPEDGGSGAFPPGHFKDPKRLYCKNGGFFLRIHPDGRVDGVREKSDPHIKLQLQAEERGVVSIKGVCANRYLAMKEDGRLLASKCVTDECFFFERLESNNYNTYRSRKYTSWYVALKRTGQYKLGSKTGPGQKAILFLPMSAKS
# Chain of Luciferin 4-monooxygenase (Photinus pyralis) (P08659 whole entry, looked up): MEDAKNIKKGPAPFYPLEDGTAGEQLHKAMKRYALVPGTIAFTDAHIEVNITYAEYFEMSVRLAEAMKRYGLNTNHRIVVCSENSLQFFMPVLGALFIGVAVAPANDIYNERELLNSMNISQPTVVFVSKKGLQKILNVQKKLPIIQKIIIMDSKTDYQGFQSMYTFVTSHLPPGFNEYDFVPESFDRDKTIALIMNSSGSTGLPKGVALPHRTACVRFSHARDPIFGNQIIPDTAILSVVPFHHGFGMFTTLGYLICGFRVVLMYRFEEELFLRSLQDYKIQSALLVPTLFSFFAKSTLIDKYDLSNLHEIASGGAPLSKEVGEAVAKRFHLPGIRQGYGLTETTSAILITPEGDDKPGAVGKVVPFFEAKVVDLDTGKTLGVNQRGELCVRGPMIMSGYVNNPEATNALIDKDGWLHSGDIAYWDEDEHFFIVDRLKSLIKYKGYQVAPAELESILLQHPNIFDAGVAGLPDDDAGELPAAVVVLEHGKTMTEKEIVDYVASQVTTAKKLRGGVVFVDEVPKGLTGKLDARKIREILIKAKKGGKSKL
# Chain of Streptavidin (Streptomyces avidinii) (P22629 whole entry, looked up): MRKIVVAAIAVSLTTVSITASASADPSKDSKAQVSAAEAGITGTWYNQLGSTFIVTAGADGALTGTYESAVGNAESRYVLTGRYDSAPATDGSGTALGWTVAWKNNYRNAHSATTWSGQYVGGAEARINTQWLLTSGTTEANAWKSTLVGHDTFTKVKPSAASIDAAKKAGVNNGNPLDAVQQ
# Chain of Follistatin (Homo sapiens) (P19883 whole entry, looked up): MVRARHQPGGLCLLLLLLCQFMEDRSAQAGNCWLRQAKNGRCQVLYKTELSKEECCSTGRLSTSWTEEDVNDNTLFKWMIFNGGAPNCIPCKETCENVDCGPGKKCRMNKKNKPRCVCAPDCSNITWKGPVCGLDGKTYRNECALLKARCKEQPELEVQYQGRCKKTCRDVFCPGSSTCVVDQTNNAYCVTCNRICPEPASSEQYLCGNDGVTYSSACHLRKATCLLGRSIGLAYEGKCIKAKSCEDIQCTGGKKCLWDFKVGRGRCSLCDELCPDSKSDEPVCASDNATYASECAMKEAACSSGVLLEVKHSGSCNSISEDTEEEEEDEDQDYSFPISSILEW
# Chain of Focal adhesion kinase 1 (Homo sapiens) (Q05397 whole entry, looked up): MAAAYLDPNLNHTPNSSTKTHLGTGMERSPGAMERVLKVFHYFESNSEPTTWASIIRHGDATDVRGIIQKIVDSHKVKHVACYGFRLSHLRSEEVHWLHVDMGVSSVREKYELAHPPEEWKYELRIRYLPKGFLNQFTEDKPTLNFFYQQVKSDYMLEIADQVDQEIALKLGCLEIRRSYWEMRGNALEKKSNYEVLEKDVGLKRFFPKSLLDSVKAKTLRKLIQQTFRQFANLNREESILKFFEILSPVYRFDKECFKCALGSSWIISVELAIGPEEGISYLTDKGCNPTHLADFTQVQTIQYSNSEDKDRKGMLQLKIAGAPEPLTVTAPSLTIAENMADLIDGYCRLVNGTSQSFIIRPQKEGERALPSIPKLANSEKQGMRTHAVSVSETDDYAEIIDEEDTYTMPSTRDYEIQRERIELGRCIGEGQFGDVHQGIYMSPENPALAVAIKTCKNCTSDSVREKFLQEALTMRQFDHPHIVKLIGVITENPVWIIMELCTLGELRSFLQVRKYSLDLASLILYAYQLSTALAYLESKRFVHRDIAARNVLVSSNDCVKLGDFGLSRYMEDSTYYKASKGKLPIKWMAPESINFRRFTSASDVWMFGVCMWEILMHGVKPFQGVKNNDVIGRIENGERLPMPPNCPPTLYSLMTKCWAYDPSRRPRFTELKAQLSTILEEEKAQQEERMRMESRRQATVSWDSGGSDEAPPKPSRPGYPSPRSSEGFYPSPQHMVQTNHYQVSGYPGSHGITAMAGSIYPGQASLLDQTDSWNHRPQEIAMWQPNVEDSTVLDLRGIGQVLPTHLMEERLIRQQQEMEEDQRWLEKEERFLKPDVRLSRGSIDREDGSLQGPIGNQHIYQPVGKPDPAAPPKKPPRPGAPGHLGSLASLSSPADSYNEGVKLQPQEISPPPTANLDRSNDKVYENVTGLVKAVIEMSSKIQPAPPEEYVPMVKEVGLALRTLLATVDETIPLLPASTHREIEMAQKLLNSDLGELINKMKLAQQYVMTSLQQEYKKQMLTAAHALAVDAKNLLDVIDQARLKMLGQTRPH
# Chain of Torsin-1A (Homo sapiens) (O14656 whole entry, looked up): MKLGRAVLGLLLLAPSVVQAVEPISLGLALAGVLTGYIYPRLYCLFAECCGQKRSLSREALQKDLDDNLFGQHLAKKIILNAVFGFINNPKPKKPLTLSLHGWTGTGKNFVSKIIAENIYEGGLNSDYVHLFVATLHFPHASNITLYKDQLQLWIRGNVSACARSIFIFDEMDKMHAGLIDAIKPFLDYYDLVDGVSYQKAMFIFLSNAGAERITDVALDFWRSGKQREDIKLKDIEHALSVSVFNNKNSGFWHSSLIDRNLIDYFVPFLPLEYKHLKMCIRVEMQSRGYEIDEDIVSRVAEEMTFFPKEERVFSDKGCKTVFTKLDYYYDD
Structure (SMILES),composite z-score [1],composite z-score [2],composite z-score [3],composite z-score [4],composite z-score [5],composite z-score [6],z-score [7],composite z-score (Lefty1),composite z-score [8],z-score [9],composite z-score [10],z-score [11],z-score [12],z-score [13],z-score [14],composite z-score [15],composite z-score [16],composite z-score (Torsin-1A (Homo sapiens) [17]),composite z-score (Torsin-1A (Homo sapiens) [18]),composite z-score [19]
COCCOC(=O)N1C(=O)[C@@]2(c3cc(C#CCCO)ccc31)[C@H](C(=O)N1CCN(c3ncccn3)CC1)[C@H]1C(=O)O[C@H](c3ccccc3)[C@H](c3ccccc3)N1[C@@H]2c1ccccc1OCCO,0.475,1.23,0.868,0.972,1.35,0.821,-0.778,0.828,1.04,1.23 (inactive),0.0536,-2.42 (inactive),-0.173 (inactive),-0.698 (inactive),-0.228 (inactive),1.08,-0.0983,0.259,0.829,0.842
C=CCC(OC(C)=O)[C@@H]1[C@@H](N(Cc2ccc(-c3cccc(C(F)(F)F)c3)o2)C(=O)c2ccc(-c3ccccc3)cc2)c2cc(OCCCO)ccc2N1C(=O)c1ccc(-c2ccccc2)cc1 (stereo not given in full),-0.674,-0.714,-0.045,-0.557,0.47,-0.0003,0.872,0.164,-0.0266,-0.277 (inactive),-0.0065,0.42 (inactive),0.103 (inactive),0.0176 (inactive),0.262 (inactive),0.0998,-0.0403,-0.0662,0.0093,0.32
COc1ccc(CCN2C(=O)[C@@]3(c4ccc([N+](=O)[O-])cc4)CC(=O)N(C4CCCCC4)[C@@H]3c3ccc(CO)cc32)cc1,0.521,-0.82,0.151,-0.382,1.42,1.4,-0.552,0.563,-0.569,0.3 (inactive),-0.0463,0.443 (inactive),0.0718 (inactive),-0.0512 (inactive),0.86 (inactive),-0.298,0.158,0.209,0.128,1.19
[N-]=[N+]=NCc1ccccc1C[C@@]1(C(=O)NCC(O)CO)N=C(c2ccc(OCCCO)cc2)O[C@@H]1c1ccccc1N=[N+]=[N-] (stereo not given in full),2.41,1.22,1.22,0.962,1.38,1.58,-0.043,-0.709,1.15,-3.13 (inactive),0.63,-3.67 (inactive),-0.68 (inactive),0.209 (inactive),-1.57 (inactive),1.89,0.475,0.73,1.07,-0.762
CC(C)(C)C(=O)N[C@@H](c1ccc(Cl)cc1)[C@]1(C)C[C@H]1C1CCCCC1,0.893,1.21,1.19,1.02,0.279,-0.386,2.63,-0.775,0.537,0.542 (inactive),0.182,-2.95 (inactive),-0.153 (inactive),0.197 (inactive),0.456 (inactive),2.44,0.634,0.895,1.18,-0.546
O=C(NCc1ccccc1)[C@@]1(Cc2ccccc2)N=C(c2ccc(OCCCO)cc2)O[C@H]1c1ccccc1,1.47,1.22,0.45,0.866,0.368,-0.352,0.164,-0.872,1.05,0.712 (inactive),0.209,-3.5 (inactive),-0.883 (inactive),-0.183 (inactive),-0.413 (inactive),1.15,0.161,0.924,0.918,-0.183
COC(=O)[C@@]1(Cc2ccc(F)cc2)[C@H]2c3cc(C(=O)N4CCCC4)n(Cc4cc(C)n(C)n4)c3C[C@H]2CN1C(=O)c1ccccc1,1.85,1.26,1.03,1.01,0.392,-0.47,0.0507,-0.847,0.628,0.609 (inactive),0.639,-2 (inactive),-0.132 (inactive),0.583 (inactive),0.989 (inactive),1.65,0.32,0.0304,1.04,-1.06
O=C(NCc1ccccc1)[C@@H]1c2ccccc2C(=O)N(CC23CC4CC(CC(C4)C2)C3)[C@H]1c1ccc(CO)cc1,0.153,1.19,0.0304,0.937,1.17,1.43,0.705,0.884,0.31,-0.715 (inactive),0.237,-2 (inactive),0.196 (inactive),-0.439 (inactive),0.707 (inactive),0.467,-0.377,0.239,0.654,1.83
COc1cc(CO)cc(I)c1O[C@H]1C=C(C(=O)NCCO)C[C@@H](N(CCN2CCOCC2)C(=O)C2CCOC2)[C@@H]1O (stereo not given in full),-0.504,-0.233,-0.508,0.651,0.581,0.675,1.86,0.792,-0.201,-1.13 (inactive),-0.31,-0.846 (inactive),0.367 (inactive),0.495 (inactive),-1.45 (inactive),-0.512,-0.0195,0.055,0.399,0.309
COCC(=C=CC[C@@H](O)c1ccccc1OCCO)C[C@@H](O)c1cc(Cl)cc(Cl)c1O,0.819,1.23,0.14,0.867,1.24,1.21,-0.41,0.666,0.289,-1.02 (inactive),0.539,-1.54 (inactive),0.112 (inactive),15.6 (active),0.789 (inactive),0.394,-0.0112,1.66,1.04,2.07
